Screening data (PubChem BioAssay)
Pf Dd2 growth = blocks in vitro growth of P. falciparum Dd2 | P. falciparum Dd2 growth, SYBR Green, 72 h | Potency, µM (doses to about 28.9 µM), inactives show at the highest dose activity, negative = inhibition, actives largely listed as inhibitors | 120,000 tested, 4.3% active | AID 1347417; active means well fitted inhibition curve with a large enough effect;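 further: plate controls were DMSO vehicle for no effect and reference drug for full effect; nearly all actives have a fitted effect of over 65% in size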
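Readout: SYBR Green fluorescence, 485 nm excitation, 535 nm emission, after ~16 h lysis at 37C. Before that, Dd2-infected red cells (2.5% hematocrit) grew 72 h with compound, 29 uM top final concentration.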
An asterisk follows results filed as active; [ ] = another dose, or the depositor's remark. Only a selection was taken, and hits are over-represented in it overall. Potency means the concentration at half of the fitted maximal effect.

For Cc1cccc2c1nc1n2[C@@H](CNC2CCCCC2)COC1 the results were Pf Dd2 growth inactive.
`Cc1ccc(N2CCN(C(=O)c3cnn(-c4ccc(C)c(C)c4)c3C3CCNCC3)CC2)c(C)c1` gave Pf Dd2 growth 5.6µM*.
`CC1(c2ccccc2)N(Cc2ccccc2C#N)C(=O)OC12CCN(C(=O)CN1CCOCC1)CC2` (stereo not given) gave Pf Dd2 growth -26%.
`CCOc1ccccc1C(=O)N1CCC(c2n[nH]c(=O)n2-c2ccccc2)CC1` gave Pf Dd2 growth -20%.
`CCCC1=Nc2cc(C(=O)NCc3ccc(OC)cc3)ccc2Sc2ccc(C)cc21` gave Pf Dd2 growth -2%.
For Cc1ccc(CN2C(=O)[C@@H]3C[C@@H](O)CN3C3(CN(Cc4ccc(Cl)cc4)C3)C2=O)o1 the results were Pf Dd2 growth -13%[44.1 µM].
CCOC(=O)c1ccccc1NC(=O)N(Cc1ccc(C)cc1)Cc1cccn1-c1nnc(N2CCCC2=O)s1 was read as Pf Dd2 growth -19%.
For COc1ccc(C(=O)N2CCC3(CC2)CC(N(C(=O)c2ccccc2)C2CC2)CCO3)cn1 (stereo not given) the results were Pf Dd2 growth inactive.
`CCOC(=O)c1ccc(N2C(=O)c3n[nH]c(C)c3C2c2ccc(C(C)(C)C)cc2)cc1` (stereo not given) gave Pf Dd2 growth 23%.
O=c1cc(-c2ccccc2)c2cc(Cl)c3c(c2o1)CN(Cc1ccccc1)CO3 was read as Pf Dd2 growth 13µM*.
`Cn1cnnc1CC1CCCN(S(=O)(=O)c2ccc3c(c2)C(C)(C)C(=O)N3)C1` (stereo not given) gave Pf Dd2 growth 2%.
`O=C(C[C@@H]1O[C@H](CNC(=O)c2ccccc2)[C@@H](O)[C@H]1O)NC1CC1` gave Pf Dd2 growth 19%[44.1 µM].
`O=C(c1ccccn1)N1CCCC(CN2CCCC2)CC1` (stereo not given) gave Pf Dd2 growth 26%.
For Cc1cccc(CCNC(=O)CN(c2ccc(C(C)C)cc2)S(=O)(=O)c2c(C)nn(C)c2C)c1 the results were Pf Dd2 growth 10µM*.
For COc1ccc(CCNC(=O)c2cccc(Nc3nc4ccccc4nc3-n3nc(C)cc3C)c2)cc1OC the results were Pf Dd2 growth -14%.
For C=CCc1cc(-c2c(-c3ccccc3)ncn2CCOCCO)cc(OC)c1O the results were Pf Dd2 growth 6.3µM*.
`COc1ccc(Nc2nc3c(S(=O)(=O)c4ccc(C)cc4)nnn3c3ccsc23)cc1Cl` gave Pf Dd2 growth inactive.
For CCCCc1nn(CC(=O)N2C[C@H]3CC=C(C)C[C@H]3C2)c(=O)n1CC the results were Pf Dd2 growth -9%.
Cc1ccc(C2Cn3nnc(C(=O)N4CCC(C(=O)NC5CCC(C)CC5)CC4)c3CO2)cc1 (stereo not given) was read as Pf Dd2 growth -7%.
CN1[C@H](CO)C[C@H](CNC(=O)c2cn(CCN)nn2)[C@@H]1c1ccccc1F was read as Pf Dd2 growth 11%.
Screening CN(Cc1ccccc1)Cc1c(O)ccc2c(=O)c(-c3ccccc3)c(C(F)(F)F)oc12 returned Pf Dd2 growth 4µM*.
`CC(C)S(=O)(=O)CCNc1nccc(-c2cccnc2)n1` gave Pf Dd2 growth -7%.
`CCc1ccc(NC(=O)Cn2c(N3CCN(c4ccccc4)CC3)nc(C)cc2=O)cc1` gave Pf Dd2 growth inactive.
`FC(F)(F)Oc1cccc(CN2CCNc3cc(Nc4cccnc4)ncc3C2)c1` gave Pf Dd2 growth 5µM*.
`CSc1cccc(NC(=O)Cn2c(Nc3cc(C)cc(C)c3)nc(C)cc2=O)c1` gave Pf Dd2 growth -10%.
Screening CCN(CC)C(=O)[C@@H](C)C1CC[C@@]2(C)Cc3sc(Nc4c(Cl)cccc4Cl)nc3[C@@H](C)[C@@H]2[C@H]1O (stereo not given in full) returned Pf Dd2 growth 13µM*.
Screening c1cc(CN2CCC(Oc3nccnc3N3CCOCC3)C2)ccn1 (stereo not given) returned Pf Dd2 growth -25%.
COc1cccc(Nc2cc3c(cn2)CN(Cc2cccnc2)CCN3)c1 was read as Pf Dd2 growth -15%[44.1 µM].
For CCC(C(=O)NC1CCN(c2cc(C(F)(F)F)nc(C)n2)CC1)c1ccccc1 (stereo not given) the results were Pf Dd2 growth -13%.
COc1ccc(CNC(=O)C2(N3C[C@@H](C)O[C@@H](C)C3)Cc3ccccc3C2)cc1 was read as Pf Dd2 growth -8%.
CC(C)NC(=O)N[C@H]1CCN2C(=O)c3cc(-c4ccc5c(c4)OCO5)ccc3NC(=O)[C@@H]2C1 was read as Pf Dd2 growth inactive.
Screening CCc1nc(-c2c3n(c(=O)n(CC(=O)Nc4ccccc4Cl)c2=O)CCCCC3)no1 returned Pf Dd2 growth -8%.
Screening COc1ccc(CCN2Cc3cc(NC(=O)Cc4ccccc4)ccc3OC(C)C2=O)cc1 (stereo not given) returned Pf Dd2 growth -7%.
`COc1ccc(CNC(=O)[C@@H]2C[C@@H](c3ccc(F)cc3)N(Cc3ccccc3)C2)cc1OC` gave Pf Dd2 growth inactive.
`O=C(c1ccccn1)N1CCC(N2C(=O)C(O)C23CCCCC3)CC1` (stereo not given) gave Pf Dd2 growth 2%.
